Assay results taken from PubChem BioAssay AID651949 (Broad Institute, 2012).
Results with a measured potency or affinity are listed apart. Calls of active or inactive are those of the source.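 How the source made its calls: active means compounds lowering cell ATP signal whose fitted half-maximal concentration is at most twice the top tested dose; inconclusive means flat curve with 30 to 70% signal loss, or poor fit; inactive means the rest.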

test: HEK293T cell cytotoxicity, dose response, cytotoxicity control, CellTiter-Glo luminescence, dry powder, set 6 (AID 651949); details: HEK293T viability, CellTiter-Glo ATP luminescence, 48 h; series mostly up to 26 µM

Row | Compound | outcome
1 | Cc1cccc(CSc2nnc(-c3ccccc3)o2)c1 | inactive
2 | N#Cc1cccc(CSc2nnc(-c3ccccc3)o2)c1 | inactive
3 | Fc1ccc(Cn2cc(CSc3nnc(-c4ccc(F)cc4)o3)nn2)cc1 | inactive
4 | c1ccc(-c2nnc(SCc3ccncc3)o2)cc1 | inactive
5 | c1ccc(-c2nnc(SCCN3CCOCC3)o2)cc1 | inactive
6 | O=C(Cc1ccccc1)c1nnc(-c2ccccc2)o1 | inactive
7 | COc1ccc(CSc2nnc(-c3ccc(Cl)cc3)o2)nc1 | inactive
8 | Fc1ccc(Cn2cc(CSc3nnc(C4CCCC4)o3)nn2)cc1 | inactive
9 | c1ccc(CCc2nnc(SCc3ccccc3)o2)cc1 | inactive
10 | c1ccc(COc2nnc(-c3ccccc3)o2)cc1 | inactive
11 | Clc1ccccc1-c1nnc(SCc2ccccc2)o1 | inactive
12 | c1ccc(-c2nnc(SCc3ncco3)o2)cc1 | inactive
13 | c1ccc(CSc2nnc(-c3ccccn3)o2)cc1 | inactive
14 | COCCSc1nnc(-c2ccccc2)o1 | inactive
15 | Cc1nnc(SCc2ccccc2)o1 | inactive
16 | COc1ccc(-c2nnc(SCc3ccccn3)o2)cc1 | inactive
17 | FC(F)(F)Oc1cccc(CSc2nnc(-c3ccccc3)o2)c1 | inactive
18 | CSc1nnc(-c2ccccc2)o1 | inactive
19 | c1ccc(CSc2nnc(Cc3ccccc3)o2)cc1 | inactive
20 | Cc1ccc(CSc2nnc(-c3ccccc3)o2)cc1 | inactive
21 | FC(F)(F)CNCCSc1nnc(-c2ccccc2)o1 | inactive
22 | Fc1ccc(-c2nnc(SCc3ccccc3)o2)cc1 | inactive
23 | c1ccc(CCc2nnc(-c3ccccc3)o2)cc1 | inactive
24 | Clc1cccc(-c2nnc(SCc3ccccc3)o2)c1 | inactive
